Here are results for 34 compounds from the GenesisPotency data set.

The structures appear in SMILES notation. Hit rate of the full screen: of about 290,000 compounds, about 3,000 (1%) were called active. This is one part of a sample in which actives are shown more often than they occur. Cut-off read from the data, not from the text of the source: active = inhibition mostly above about 36% (no sharp cut-off); inactive = mostly below about 34%.

The test has as its target T1, Nucleotide-binding oligomerization domain-containing protein 1, Homo sapiens (UniProt Q9Y239).
T1 sequence (whole entry): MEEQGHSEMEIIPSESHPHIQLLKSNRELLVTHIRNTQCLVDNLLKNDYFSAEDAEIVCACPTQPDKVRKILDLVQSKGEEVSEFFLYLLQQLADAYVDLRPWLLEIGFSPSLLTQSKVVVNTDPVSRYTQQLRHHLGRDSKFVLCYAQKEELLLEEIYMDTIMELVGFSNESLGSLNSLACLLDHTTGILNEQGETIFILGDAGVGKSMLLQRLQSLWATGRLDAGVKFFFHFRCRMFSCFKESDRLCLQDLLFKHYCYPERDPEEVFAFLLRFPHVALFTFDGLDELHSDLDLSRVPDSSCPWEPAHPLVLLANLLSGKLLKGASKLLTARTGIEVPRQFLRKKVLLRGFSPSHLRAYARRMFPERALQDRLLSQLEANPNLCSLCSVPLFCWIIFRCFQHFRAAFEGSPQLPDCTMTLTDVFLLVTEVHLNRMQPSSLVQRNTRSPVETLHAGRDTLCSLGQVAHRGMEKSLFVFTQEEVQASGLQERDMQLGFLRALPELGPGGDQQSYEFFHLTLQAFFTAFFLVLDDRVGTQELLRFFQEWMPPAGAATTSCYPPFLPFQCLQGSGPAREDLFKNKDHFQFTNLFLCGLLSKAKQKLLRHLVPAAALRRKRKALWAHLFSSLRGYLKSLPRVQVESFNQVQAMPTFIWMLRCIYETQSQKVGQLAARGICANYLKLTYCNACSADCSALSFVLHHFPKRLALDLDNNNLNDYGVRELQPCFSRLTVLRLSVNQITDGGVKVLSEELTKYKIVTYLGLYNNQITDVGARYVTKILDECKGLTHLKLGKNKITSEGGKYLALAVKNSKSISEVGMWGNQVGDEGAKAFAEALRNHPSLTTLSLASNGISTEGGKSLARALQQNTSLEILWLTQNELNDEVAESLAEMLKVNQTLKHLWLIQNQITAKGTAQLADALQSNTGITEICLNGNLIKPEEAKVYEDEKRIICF
As to the kind of experiment: inhibition of NOD1-driven NF-kB reporter – cell-based, luminescence, uHTS, primary screen (AID 1578).
Consider `COc1ccc(-[n+]2c(-c3ccccc3)cc(-c3ccc(C)cc3)cc2-c2ccccc2)cc1.[O-][Cl+3]([O-])([O-])[O-]`, for which the call was active.

As to `CCOc1ccc(-c2cc(C)[n+](CCN(CC)CC)c(-c3ccc(OCC)cc3)c2)cc1.[O-][Cl+3]([O-])([O-])[O-]`, the result was active.

For `C[C@]12CCC3C(CCC4=CC(O)CC[C@@]43/C=N/O)C1(O)CCC2C1=CC(=O)OC1` (some centres undefined), the compound was called active. For `CC(C)CC(NC(=O)CCCNC(=O)CCC(=O)OC1O[C@H]2OC3(C)CC[C@H]4[C@H](C)CCC(C1C)C24OO3)C(=O)O` (some centres undefined) the value was “active”. For `CC[C@@]1(O)C(=O)OCc2c1cc1n(c2=O)Cc2cc3ccccc3nc2-1` the value was “active”; for `O=c1c2ccccc2nc(/C=C/c2ccccc2O)n1-c1ccccc1O`, “active”; for `CC(C)(C)c1ccc(CSc2cnn(C(C)(C)C)c(=O)c2Cl)cc1`, “active”.

For the compound `CCn1nc(/C=C/c2ccccc2)nc2c(=O)n(C)c(=O)nc1-2`, the outcome was active. Consider `CC(C)[C@H]1C(=O)O[C@H](C(C)C)C(=O)N(C)[C@@H](C(C)C)C(=O)O[C@H](C(C)C)C(=O)N(C)[C@@H](C(C)C)C(=O)O[C@H](C(C)C)C(=O)N1C`, for which the call was active. In the case of `CCCCN=C[C@]12CCC(O)CC1(O)CCC1[C@@H]2CC[C@]2(C)[C@H](C3C=CC(=O)O3)CCC12O` (some centres undefined), the result was active. For `CCCCCCn1c(=O)c(C(=O)Nc2cnccn2)c(O)c2ccccc21` the value was “active”.

Take `CC(=O)OC[C@]12CCC(C)=C[C@H]1O[C@@H]1[C@H](O)[C@@H](OC(C)=O)[C@@]2(C)[C@]12CO2`: the call was active. For `CCC(C)NC(=O)CCC(=O)OC1O[C@H]2OC3(C)CC[C@H]4[C@H](C)CCC(C1C)C24OO3` (some centres undefined) the value was “active”; for `CCCCCn1c(=O)c(C(=O)Nc2cnccn2)c(O)c2ccccc21`, “active”. For `Cc1nn(C(C)(C)C)c(C)c1/C=N/OC(=O)Nc1ccc(Cl)cc1` the value was “active”; for `CC(=O)c1c(C)n(C2CCCCC2)c2ccc(O)cc12`, “active”.

In the case of `CC1=CC(=Cc2sc3ccccc3[n+]2C)C=C(C)O1.[O-][Cl+3]([O-])([O-])[O-]`, the compound was called active.

In the case of `C=C1C(=O)O[C@@H]2C[C@@H](C)[C@@H]3C4OC4C(=O)[C@@]3(C)[C@@H](O)[C@H]12` (some centres undefined), the compound was called active. For `CCn1nc(-c2ccccc2)nc2c(=O)n(C)c(=O)nc1-2` the value was “active”; for `O=C(c1ccc(Cl)cc1)C1CCCN(Cc2cccc3ncccc23)C1` (centres undefined), “active”; for `C[C@H]1CCC[C@@H](O)CCC/C=C/c2cc(O)cc(O)c2C(=O)O1`, “active”. For `O=Cc1cn(Cc2cccc([N+](=O)[O-])c2)c2ccccc12` the value was “active”. For `Cc1nc2c(=O)n(C)c(=O)nc-2n(C)n1`, the result was active.

As to `COc1ccc(-c2cc(-c3ccccc3)[n+](C)c(-c3ccccc3)c2)cc1.[O-][Cl+3]([O-])([O-])[O-]`, the compound was called active. For `COc1ccc(Oc2cc(NC(=O)c3nn(C)cc3[N+](=O)[O-])cc([N+](=O)[O-])c2)cc1` the value was “active”; for `CCOc1ccc(-c2c(C)n(-c3ccc(OCC)cc3)c3[n+]2CCCCC3)cc1.[O-][Cl+3]([O-])([O-])[O-]`, “active”.

Regarding `NC(=O)c1cn(C2OC(CO)C(O)C2O)c2ncnc(N)c12.O` (centres undefined), the compound was classed as active. As to `Cc1nn(C(C)(C)C)c(C)c1/C=N/OC(=O)Nc1ccc(Cl)c(Cl)c1`, the result was active.

On to `Cc1cccc(-n2c(/C=C/c3ccc([N+](=O)[O-])o3)nc3ccccc3c2=O)c1`, for which the outcome was active. For `C=C1C(=O)O[C@@H]2C[C@@H](C)[C@@H]3C=CC(=O)[C@@]3(C)[C@@H](OC(=O)CC(=O)O[C@H]3[C@@H]4C(=C)C(=O)O[C@@H]4C[C@@H](C)[C@@H]4C=CC(=O)[C@]43C)[C@H]12`, the compound was called active. For `C=C1C(=O)O[C@H]2C[C@@H](C)[C@@H]3C=CC(=O)[C@@]3(C)C[C@H]12` the value was “active”; for `C[C@@H]1O[C@@H](O[C@H]2C[C@@H](O)[C@]3(CO)[C@H]4[C@H](O)C[C@]5(C)[C@@H](C6=CC(=O)OC6)CC[C@]5(O)[C@@H]4CC[C@]3(O)C2)[C@H](O)[C@H](O)[C@H]1O`, “active”; for `CCC(C)C(NC(=O)CCCNC(=O)CCC(=O)OC1O[C@H]2OC3(C)CC[C@H]4[C@H](C)CCC(C1C)C24OO3)C(=O)O` (some centres undefined), “active”. For `O=c1c2ccccc2nc(/C=C/c2ccc([N+](=O)[O-])o2)n1-c1ccc(O)cc1` the value was “active”.
